For test [1], the target named is Rap guanine nucleotide exchange factor 3 (Homo sapiens) (UniProt O95398). The test can be described thus: Confirmatory qHTS for antagonist of cAMP-regulated guanine nucleotide exchange factor 3 (EPAC1) (AID 1645880). Also: nearly all actives have a fitted effect of over 55% in size. Also: potency is read from the fitted curve at half-maximal effect. The procedure, abridged:
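Nucleotide exchange uses 100 nM EPAC1, 250 nM RAP1B-BODIPY-GDP and 50 uM GDP, with compounds in a concentration-titration series. After 5 min at room temperature, fluorescence (480 nm ex/540 nm em) is read every 5 min for 30 min. Data are normalized to control ATA and DMSO.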

Test [2] shares this target. The test can be described thus: Confirmatory qHTS for agonist of cAMP-regulated guanine nucleotide exchange factor 3 (EPAC1) (AID 1645881).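 Also: EPAC1 catalysed release of BODIPY-GDP from Rap1B seen as fluorescence loss; 100% = effect of cAMP agonist control; nearly all actives have a fitted effect of over 75% in size.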
In test [3] the target is Rap guanine nucleotide exchange factor 4 (Homo sapiens) (UniProt Q8WZA2). The test can be described thus: Confirmatory qHTS for agonist of cAMP-regulated guanine nucleotide exchange factor 4 (EPAC2) (AID 1645884).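 Also: nucleotide exchange releases bodipy-GDP from Rap1 and this lowers its fluorescence; % is scaled to controls: 0 for no effect and ±100 for the full control effect; nearly all actives have a fitted effect of over 65% in size.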
Sequence of Rap guanine nucleotide exchange factor 4 (Homo sapiens) (Q8WZA2 whole entry, looked up): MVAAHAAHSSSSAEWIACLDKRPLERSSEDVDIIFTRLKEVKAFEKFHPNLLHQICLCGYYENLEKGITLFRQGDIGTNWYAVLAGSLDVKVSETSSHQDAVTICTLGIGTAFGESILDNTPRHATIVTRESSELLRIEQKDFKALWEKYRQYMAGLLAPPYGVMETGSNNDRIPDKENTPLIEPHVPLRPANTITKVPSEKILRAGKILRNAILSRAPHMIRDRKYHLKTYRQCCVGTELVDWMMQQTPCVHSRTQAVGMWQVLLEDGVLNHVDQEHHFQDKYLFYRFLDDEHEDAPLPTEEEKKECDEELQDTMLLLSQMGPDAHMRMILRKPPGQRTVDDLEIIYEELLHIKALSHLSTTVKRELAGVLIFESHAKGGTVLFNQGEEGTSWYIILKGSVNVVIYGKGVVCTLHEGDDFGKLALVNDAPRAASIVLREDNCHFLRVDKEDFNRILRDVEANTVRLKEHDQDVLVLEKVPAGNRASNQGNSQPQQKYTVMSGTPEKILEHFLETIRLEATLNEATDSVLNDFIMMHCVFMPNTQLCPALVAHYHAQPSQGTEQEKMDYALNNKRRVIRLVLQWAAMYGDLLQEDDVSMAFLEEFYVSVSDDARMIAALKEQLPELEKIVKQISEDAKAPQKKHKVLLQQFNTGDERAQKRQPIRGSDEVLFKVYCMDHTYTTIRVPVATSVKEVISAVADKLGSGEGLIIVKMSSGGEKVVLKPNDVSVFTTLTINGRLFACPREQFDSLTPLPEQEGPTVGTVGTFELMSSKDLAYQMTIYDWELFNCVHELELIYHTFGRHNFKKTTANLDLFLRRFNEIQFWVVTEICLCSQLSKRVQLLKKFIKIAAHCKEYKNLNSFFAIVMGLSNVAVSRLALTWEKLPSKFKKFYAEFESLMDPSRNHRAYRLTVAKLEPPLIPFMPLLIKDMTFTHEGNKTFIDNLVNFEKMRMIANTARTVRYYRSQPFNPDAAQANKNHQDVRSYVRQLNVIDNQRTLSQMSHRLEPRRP
Test [4] has the same target. The test can be described thus: Confirmatory qHTS for antagonist of cAMP-regulated guanine nucleotide exchange factor 4 (EPAC2) (AID 1645885). Also: nearly all actives have a fitted effect of over 25% in size. Also: potency is read from the fitted curve at half-maximal effect. As to activity change, negative = inhibition: % is scaled to controls: 0 for no effect and ±100 for the full control effect.
The target of test [5] is Rap guanine nucleotide exchange factor 3 (Homo sapiens) (UniProt O95398). The test can be described thus: Counterscreen qHTS for antagonist of cAMP-regulated guanine nucleotide exchange factor 3 (EPAC1) (AID 1645888).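 Also: fluorescence loss as bound BODIPY-GDP is released from Rap1B; % of control where 0% means no effect.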 The method, boiled down: (§1)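 Rap1B-BODIPY-GDP 250 nM + GDP 50 uM; cpds 7-pt, final 9.74 nM–152 uM (activator mode) or from 7.32 nM upwards (inhibitor mode); RT; FI 480/540 nm at 5 and 30 min, then ± cAMP, reread.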
Sequence of Rap guanine nucleotide exchange factor 3 (Homo sapiens) (O95398 whole entry, looked up): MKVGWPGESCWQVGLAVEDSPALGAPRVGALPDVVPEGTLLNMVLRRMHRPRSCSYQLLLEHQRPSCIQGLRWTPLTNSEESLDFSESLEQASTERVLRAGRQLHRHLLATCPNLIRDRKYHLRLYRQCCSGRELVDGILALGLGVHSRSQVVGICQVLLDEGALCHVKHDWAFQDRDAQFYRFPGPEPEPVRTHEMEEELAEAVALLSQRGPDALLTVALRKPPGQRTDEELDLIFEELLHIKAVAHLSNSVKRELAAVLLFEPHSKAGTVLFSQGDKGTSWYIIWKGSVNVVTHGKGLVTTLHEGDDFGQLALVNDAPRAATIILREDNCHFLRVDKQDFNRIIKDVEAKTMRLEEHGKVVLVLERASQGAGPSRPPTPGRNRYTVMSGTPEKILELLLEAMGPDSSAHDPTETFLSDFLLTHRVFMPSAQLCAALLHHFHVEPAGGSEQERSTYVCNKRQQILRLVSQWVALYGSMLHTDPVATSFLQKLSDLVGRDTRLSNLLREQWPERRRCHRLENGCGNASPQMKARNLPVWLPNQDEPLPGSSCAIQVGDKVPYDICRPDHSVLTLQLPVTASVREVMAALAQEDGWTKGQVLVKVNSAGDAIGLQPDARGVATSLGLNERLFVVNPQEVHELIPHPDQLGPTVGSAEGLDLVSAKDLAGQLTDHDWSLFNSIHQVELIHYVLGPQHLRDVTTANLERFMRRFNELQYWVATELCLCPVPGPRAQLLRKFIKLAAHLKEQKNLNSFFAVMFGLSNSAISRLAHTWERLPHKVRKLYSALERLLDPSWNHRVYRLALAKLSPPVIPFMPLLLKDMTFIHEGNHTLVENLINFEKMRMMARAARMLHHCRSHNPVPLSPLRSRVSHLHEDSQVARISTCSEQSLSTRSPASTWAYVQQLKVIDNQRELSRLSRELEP

Test [6] has the same target. The test can be described thus: Counterscreen qHTS for agonist of cAMP-regulated guanine nucleotide exchange factor 3 (EPAC1) (AID 1645889). Also: % of control where 0% means no effect; nearly all actives have a fitted effect of over 40% in size. The method, boiled down:
as §1

Results filed as inconclusive are left out. Values without a mark were called inactive. The source made the active and inactive calls. Calls follow the shape of the dose curve; as a rule, active = well fitted curve in the direction sought with a large enough effect; inconclusive = small, poorly fitted or top-dose-only effect, or another doubt; inactive = no such curve, though single readings can be large; an effect the other way counts as inactive or inconclusive.

For `Cc1ccc(C)c(-n2c3nc(=O)[nH]c(=O)c-3cc3cc([N+](=O)[O-])ccc32)c1`, the Potency in test [1] was 47.8 µM (active). For the same molecule, the Potency result in test [2], in test [3], in test [4] and in test [5] was “inactive” in each case.

With `CCOC(=O)c1ccccc1NC(=O)c1c(-c2ccccc2)noc1C`, the Potency entry in test [1], in test [2], in test [3], in test [4] and in test [5] was “inactive” in each case.

Turning to `COC1=NC(=C(c2ccccc2)c2ccccc2)OC1=O`, the Potency in test [1] was 19 µM (active); in test [4], 47.8 µM (active). The Potency entry in test [2], in test [3] and in test [5] was “inactive” throughout.

`O=C(COC(=O)CSc1ccc([N+](=O)[O-])cc1)NCc1cccs1`: the Potency entry in test [1], in test [2], in test [3], in test [4] and in test [5] was “inactive” each time.

Regarding `COc1cc(C=NNc2ccc(S(=O)(=O)Nc3ccccc3C(=O)O)cc2[N+](=O)[O-])ccc1O`, in test [1], the Potency is 20 µM (active). The Potency result in test [2] and in test [4] was “inactive” in each case. In test [3], the activation was -6.92% [at 17.1 µM, percent relative to cAMP agonist control]. Besides, the activity change, negative = inhibition in test [5] was -11.1% [at 30.8 µM].

On to `Cc1[nH]n(-c2ccccc2)c(=O)c1C(c1cccc([N+](=O)[O-])c1O)c1c(C)[nH]n(-c2ccccc2)c1=O`, for which the Potency in test [1] was 44.7 µM (active). Moreover, the Potency result in test [2] and in test [4] was “inactive” in each case. The activation in test [3] was 0.393% [at 17.1 µM, percent relative to cAMP agonist control]. Besides, the activity change, negative = inhibition in test [5] is 23.8% [at 30.8 µM].

For the molecule `CCOc1ccc(CCNC(=O)c2cccc(S(=O)(=O)N3CCCCC3)c2)cc1OCC`, the Potency entry in test [1], in test [2], in test [3], in test [4], in test [5] and in test [6] was “inactive” in each case.

Regarding `O=S1(=O)CCO[C@H]2Cc3ccccc3[C@H]2N1Cc1ccc(Cl)cc1`, the Potency result in test [1], in test [2] and in test [4] was “inactive” each time. Moreover, the activation in test [3] was -2.47% [at 17.1 µM, percent relative to cAMP agonist control]. Further, in test [5], the activity change, negative = inhibition was -21.2% [at 30.8 µM].

On to `COc1cccc(/C=C2\SC(=S)N(NS(=O)(=O)c3ccccc3)C2=O)c1OC`, for which the values for the Potency in test [1] and in test [4] were 33.8 µM (active) and 37.9 µM (active), respectively. Moreover, the Potency result in test [2], in test [3], in test [5] and in test [6] was “inactive” in each case.

Regarding `CCCC(=O)Nc1nnc(SCc2cc(=O)c3ccc(C)cc3[nH]2)s1`, the Potency entry in test [1], in test [2], in test [3], in test [4] and in test [5] was “inactive” throughout.

`CCN(CC)CCn1c2c(c(SCC(=O)NCc3ccccc3)nc1=O)CCCC2`: the Potency result in test [1], in test [2], in test [3], in test [4], in test [5] and in test [6] was “inactive” in each case.

Regarding `Fc1ccc(C(Nc2ccccn2)c2c[nH]c3ccccc23)cc1` (stereo unspecified), the Potency result in test [1], in test [2] and in test [4] was “inactive” each time. For the same molecule, the activation in test [3] is 7.5% [at 17.1 µM, percent relative to cAMP agonist control]. Also, the activity change, negative = inhibition in test [5] was -2.83% [at 30.8 µM].

With `Clc1ccccc1Cn1c(-c2cccs2)nc2ccccc21`, the Potency entry in test [1], in test [2], in test [3], in test [4] and in test [5] was “inactive” each time.

As to `COc1ccc(NC(=O)C2=NN(c3ccccc3)C(=O)CC2)cn1`, the Potency result in test [1], in test [2], in test [3], in test [4] and in test [5] was “inactive” throughout.

As to `O=C(O)c1ccc(N/N=C/c2ccc3c(c2)OCO3)cc1`, the Potency result in test [1], in test [2], in test [3], in test [5] and in test [6] was “inactive” each time. In addition, the Potency in test [4] is 33.8 µM (active).

With `CCCCOC(=O)CSc1nnc(-c2ccc(Cl)cc2Cl)o1`, the Potency entry in test [1], in test [2] and in test [4] was “inactive” throughout. Besides, the activation in test [3] is 5.42% [at 17.1 µM, percent relative to cAMP agonist control]; in test [6], 14.1% [at 30.8 µM]. Besides, in test [5], the activity change, negative = inhibition is -4.49% [at 30.8 µM].

Consider `Cc1ccc(S(=O)(=O)NCCC(=O)N2CC(C)OC(C)C2)cc1` (stereo unspecified), for which the Potency result in test [1], in test [2], in test [3], in test [4], in test [5] and in test [6] was “inactive” in each case.

In the case of `Cc1ccsc1C(=O)OCC(=O)NCCNC(=O)COC(=O)c1sccc1C`, the Potency result in test [1], in test [2], in test [3], in test [4], in test [5] and in test [6] was “inactive” each time.

Consider `Cc1nc(=O)c(-c2ccccc2)c(C)n1CCCCCC(=O)O`, for which the Potency entry in test [1], in test [2] and in test [4] was “inactive” each time. Also, the activation in test [3] was 0.623% [at 17.1 µM, percent relative to cAMP agonist control]; in test [6], 4.21% [at 30.8 µM]. Also, in test [5], the activity change, negative = inhibition was -38.6% [at 30.8 µM].

Turning to `CCc1cccc(C)c1NC(=O)c1cc2ccccc2o1`, the Potency entry in test [1], in test [2], in test [3], in test [4], in test [5] and in test [6] was “inactive” throughout.

With `CC1Cc2nc(SCC(=O)NCc3ccccc3)n(Cc3ccccc3)c(=O)c2S1` (stereo unspecified), the Potency entry in test [1], in test [2] and in test [4] was “inactive” in each case. For the same molecule, the activation in test [3] is 2.68% [at 17.1 µM, percent relative to cAMP agonist control]; in test [6] it was 14% [at 30.8 µM]. The activity change, negative = inhibition in test [5] was 0.448% [at 30.8 µM].

As for `COc1ccc(CNC(=O)c2cc(=O)c3cc(C)ccc3o2)cc1`, the Potency entry in test [1], in test [2], in test [3], in test [4], in test [5] and in test [6] was “inactive” in each case.

Values taken from PubChem BioAssay (NCATS).
